High-throughput results (PubChem BioAssay)
The sample as a whole holds a higher share of hits than the screen did.
ST2 inh: blocks human ST2 binding to IL-33; AlphaLISA ST2-Fc/biotin-IL-33 interaction, 1 h; inhibition, % for hits at 17 µM; 78,000 compounds, 2.3% hits; Q01638; in the data active = inhibition above about 30%
Target sequence (Q01638 whole entry, looked up): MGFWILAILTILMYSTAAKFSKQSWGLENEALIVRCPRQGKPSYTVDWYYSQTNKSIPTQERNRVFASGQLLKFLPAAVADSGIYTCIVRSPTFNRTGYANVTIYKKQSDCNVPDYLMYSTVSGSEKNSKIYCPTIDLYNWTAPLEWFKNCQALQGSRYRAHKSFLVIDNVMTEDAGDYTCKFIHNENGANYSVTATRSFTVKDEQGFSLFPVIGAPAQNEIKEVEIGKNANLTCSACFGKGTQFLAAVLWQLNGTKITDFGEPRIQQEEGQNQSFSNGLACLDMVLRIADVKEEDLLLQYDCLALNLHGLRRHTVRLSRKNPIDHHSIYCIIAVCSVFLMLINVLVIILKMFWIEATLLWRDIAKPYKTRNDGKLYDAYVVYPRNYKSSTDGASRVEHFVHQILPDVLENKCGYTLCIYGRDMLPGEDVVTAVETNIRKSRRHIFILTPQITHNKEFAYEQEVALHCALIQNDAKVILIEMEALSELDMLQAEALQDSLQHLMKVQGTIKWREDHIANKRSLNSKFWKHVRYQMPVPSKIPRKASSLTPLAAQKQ
Numbers without * were called inactive; i = inactive.

SMILES	ST2 inh
CC1CCc2c(sc(NC(=O)c3cc(=O)c4ccccc4o3)c2C#N)C1 (centres undefined)	i
CC(=O)Nc1ccc(S(=O)(=O)Nc2ccc(C(C)C)cc2)cc1	i
COc1ccc2[nH]c3c(c2c1)CCn1c-3nc2sc3c(c2c1=N)CCCC3	34%*
CC(=O)Nc1nc(C)c(-c2csc(Nc3ccc(Br)cc3)n2)s1	i
COCC(C)NC(=O)c1cc2c(=O)n3cccc(C)c3nc2n1C (centres undefined)	i
C#CCOc1c(Br)cc(C=O)cc1OCC	i
COc1ccc(CC(=O)Nc2ccc(Br)cc2C(C)C)cc1	i
COC(=O)c1c[nH]n2c(=O)c(Cc3ccccc3F)c(C)nc12	i
COc1ccccc1NC(=O)CSc1nc(O)cc(=O)n1-c1ccccc1C	i
COc1ccc(NC(=O)c2sc3cc(C)ccc3c2Cl)c(OC)c1	i
O[C@@H]1C[C@H]2CN(Cc3cnc(-c4cccc5ccccc45)nc3)C[C@H]2C[C@@H]1O	i
O=[N+]([O-])c1cc(C=Nc2ccc(N3CCOCC3)cc2)ccc1Cl	48%*
CCC1=NOC(C(=O)N2CCC(Cc3nncn3-c3ccccc3)CC2)C1 (centres undefined)	i
O=C(CSc1c2c(nc3ccc(Cl)cc13)CCCC2)NC1CC1	i
CCc1ccc(C2CC(c3c(F)cccc3Cl)n3ncnc3N2)cc1 (centres undefined)	i
Cc1ccc(CN2CC[C@H](c3nnc(-c4cccnc4)o3)C2)cc1	i
O=C1CCCC2=C1C(c1cccnc1)c1c(nc(SCc3ccccc3)[nH]c1=O)N2 (centres undefined)	i
CCOCCCNC(=O)C1(O)c2ccccc2NC(=O)N1c1ccc(CC)cc1 (centres undefined)	i
Cc1c(Cl)ccc(S(=O)(=O)NCCOC23CC4CC(CC(C4)C2)C3)c1Cl	i
O=C(Nc1c[nH]c(=O)[nH]c1=O)c1ccc(N2C(=O)C3C4C=CC(C4)C3C2=O)cc1 (centres undefined)	i
CC1=C(C(=O)Nc2nc3ccccc3s2)C(c2ccc([N+](=O)[O-])cc2)C2=C(CCCC2=O)N1 (centres undefined)	i
CCN(c1ccc2c(c1)OCO2)S(=O)(=O)c1ccc2c(c1)CCC(=O)N2	i
CC(C)CN1CC(C(=O)N2CCCN(S(C)(=O)=O)CC2)CC1=O (centres undefined)	i
CCOc1ccc(-c2nc3cc(N=Cc4cccc([N+](=O)[O-])c4O)ccc3o2)cc1	i
Cc1nn(-c2ccccc2)c(C)c1CC(=O)N(C)Cc1ncc[nH]1	i
SMILES	ST2 inh
COCCNC(=O)c1cc2cc3ccc(OC)cc3nc2o1	i
C/C(=C\c1ccccc1)CN1CCCC1c1nc(-c2ccncc2)no1 (centres undefined)	i
CCOc1ccc(N=C2S/C(=C\c3ccc(N(C)C)cc3)C(=O)N2CC)cc1	56%*
Oc1c(Cl)cc(Br)cc1C=Nc1ccccc1	i
O=C1CC(NCc2ccccn2)CN1CCCc1ccccc1 (centres undefined)	53%*
CC1(C)CC(=O)C(C(C2=C(O)CC(C)(C)CC2=O)c2ccc([N+](=O)[O-])s2)C(=O)C1 (centres undefined)	30%*
CCOC(=O)c1c(NC(=O)c2ccc(S(=O)(=O)N3CCCC3)cc2)sc2c1CCN(C)C2	i
Oc1oc(-c2ccccc2)nc1C=Nc1cccc(Cl)c1	i
CC1CC(C)CN(CCCNC(=O)c2cc3cc4ccc(Cl)cc4nc3o2)C1 (centres undefined)	i
O=c1c2c(nc(SCc3ccc(F)cc3)n1-c1ccc(F)cc1)CCS2	i
O=C(CN(C1CCCCC1)S(=O)(=O)c1ccc(F)cc1)N1CCN(c2ccccc2F)CC1	i
CNC(=O)CN1C(=O)/C(=C/c2ccccc2C)Sc2ccccc21	i
CC(C)NC(=O)CSc1cc(=O)n(C)c2ccccc12	i
O=C(Cn1nc(-c2ccccc2)ccc1=O)NCCCN1CCC(Cc2ccccc2)CC1	53%*
CC(CCc1ccccc1)NC(=O)c1cc2ccccc2o1 (centres undefined)	i
CC1=C(C(=O)OC(C)C)C(c2ccc(Cl)cc2)C2=C(CC(C)(C)CC2=O)N1 (centres undefined)	i
COC(=O)C1=COC(O[C@@H]2O[C@H](CO)[C@@H](O)[C@H](O)[C@H]2O)/C(=C\C(=O)O)C1CC(=O)OCCc1ccc(O)c(O)c1 (some centres undefined)	i
CCN(CC)CC(=O)c1c(C)[nH]c2cc(C)ccc12	i
O=[N+]([O-])c1ccc(CSc2nnc3c(n2)[nH]c2ccccc23)cc1	i
O=C(CC1CCCC1)N1CCC2(CCCN(Cc3ccc(F)c(F)c3)C2)C1 (centres undefined)	i
Cc1ccc(C(=O)CN2C3=NCCCN3c3ccccc32)cc1	i
COCCCNC(=O)c1ccc2c(c1)ncn2C1CCCCCC1	i
FC(F)(F)c1cc(-c2cccs2)nc(N2CCCCC2)n1	i
Cc1ccc[n+](C2C(c3ccc([N+](=O)[O-])cc3)C(C#N)=C([S-])NC2(O)C2CC2)c1 (centres undefined)	50%*
COC(=O)C1=C(C)N=C2SCCC(=O)N2C1c1cccc(F)c1 (centres undefined)	i
SMILES	ST2 inh
COc1cc2c(cc1OC)CN(Cc1ccc(Br)cc1)CC2	i
O=C(NC1CC(=O)N(C2CCCCCC2)C1)c1cnccn1 (centres undefined)	i
O=C(NC(=O)c1ccccc1)Oc1ccc([N+](=O)[O-])cc1	i
O=C1C(=O)N(Cc2cccnc2)C(c2ccc(Cl)cc2)C1=C(O)c1ccc(Cl)cc1 (centres undefined)	i
CC(C)NC[C@H]1O[C@@H](CO)[C@@H](O)[C@H]1N1CCN(c2cccc(C(F)(F)F)c2)CC1	i
COc1cccc(Nc2ncnc3sc4c(c23)CCCC4)c1	i
CC1=NN(c2ccc(Cl)c(Cl)c2)C(=O)/C1=C/c1ccccc1	i
Cc1ccc2cc(C3(O)CCN(C(=O)COc4cccnc4)CC3)ccc2n1	i
COc1ccc2c(=O)c(Oc3ccccc3)c(C)oc2c1OC	30%*
FC(F)(F)c1ccc(N2CCN(Cc3ccccc3)CC2)nc1	i
Cc1ccc(NC(=O)c2cc3c(C)nn(-c4ccccc4)c3s2)cc1[N+](=O)[O-]	36%*
COc1cccc(NC(=O)CSc2nnc3ccccn23)c1	i
CCc1ccc(CN2CCN(CC=C(C)C)C(CCO)C2)o1 (centres undefined)	i
OCC1CCCCN1CCn1ccnc1-c1ccc2c(c1)OCCO2 (centres undefined)	i
Cc1cc(=O)[nH]c(SCC(=O)Nc2cccc(F)c2)n1	i
COc1ccccc1NC(=O)CN(C)S(=O)(=O)c1ccccc1	i
CC1CCCC(NC(=O)c2cc3cc4ccc(Cl)cc4nc3o2)C1C (centres undefined)	30%*
CN(C)c1nc2c(c(-c3ccccc3CN3CCOCC3)n1)CCCC2	i
COc1ccc(-c2c3c(=O)n(C)c(=O)n(C)c3c3c(-c4ccccc4)cc(C)nn23)cc1	31%*
C=CCc1cccc(C)c1OCCN1CCOCC1	i
Cc1nc2ncccn2c1-c1csc(Nc2cccc([N+](=O)[O-])c2)n1	37%*
Cc1[nH]c(=O)[nH]c(=O)c1CC(=O)N1CCOC(CCCc2ccccc2)C1 (centres undefined)	i
COc1ccc(N2C(=O)CC(Sc3ccccc3C(=O)O)C2=O)cc1 (centres undefined)	i
C=CCOc1ccc(/C=c2\sc3nc(-c4ccc(C)cc4)nn3c2=O)cc1	i
O=[N+]([O-])c1ccccc1S(=O)(=O)Nc1cccc(C(F)(F)F)c1	i
CC(C)Cn1cc(C(=O)NC2CCCCC2)c2c3ccccc3n(C)c2c1=O	36%*
